# This is a sample that favours compounds with a hit; in the whole collection about 18% have one here.
# DT40 TDP1 no CPT = qHTS for Inhibitors of human tyrosyl-DNA phosphodiesterase 1 (TDP1): qHTS in cells in absence of CPT | DT40 Tdp1-/- hTDP1 cells, no CPT, ATP luminescence, 48 h | Potency, µM (doses to about 46.2 µM), for inactives: top-dose activity change, negative = growth inhibition, most hits filed as inhibitors | AID 686978, 2013 | 15% of 420,000 active; further: potency means the concentration at half of the fitted maximal effect; nearly all actives have a fitted effect of over 55% in size
#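 Seeded 400 DT40-hTDP1 cells/well (vehicle DMSO, no 20 nM CPT); pinned compounds; ≥48 hr at 37 °C; CellTiter-Glo luminescence as viability measure.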
# Six1-Eya2 inh = blocks human Six1 binding to Eya2 | 0.56% of 360,000 active | AlphaScreen GST-Six1/His-Eya2 binding, biochemical; stronger effect = lower value | activity change, % (concentration not given with the values); in the data active means activity change below about -65%; inconclusive means mostly about -30% to -63%
# Target sequence (O00167 whole entry, looked up): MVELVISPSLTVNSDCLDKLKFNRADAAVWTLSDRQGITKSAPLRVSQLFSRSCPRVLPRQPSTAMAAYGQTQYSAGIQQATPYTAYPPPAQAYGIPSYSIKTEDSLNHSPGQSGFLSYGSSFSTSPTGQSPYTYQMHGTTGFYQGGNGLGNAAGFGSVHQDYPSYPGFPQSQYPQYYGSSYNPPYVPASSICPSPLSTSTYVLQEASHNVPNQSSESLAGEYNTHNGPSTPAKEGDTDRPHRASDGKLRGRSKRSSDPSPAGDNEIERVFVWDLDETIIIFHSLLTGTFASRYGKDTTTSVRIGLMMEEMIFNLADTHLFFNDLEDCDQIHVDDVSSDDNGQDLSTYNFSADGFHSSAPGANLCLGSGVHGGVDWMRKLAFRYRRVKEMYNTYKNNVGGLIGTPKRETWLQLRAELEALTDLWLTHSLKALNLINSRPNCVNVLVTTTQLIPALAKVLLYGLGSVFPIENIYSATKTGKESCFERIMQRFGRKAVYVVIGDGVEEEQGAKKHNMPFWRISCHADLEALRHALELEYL
# Target sequence (Q15475 whole entry, looked up): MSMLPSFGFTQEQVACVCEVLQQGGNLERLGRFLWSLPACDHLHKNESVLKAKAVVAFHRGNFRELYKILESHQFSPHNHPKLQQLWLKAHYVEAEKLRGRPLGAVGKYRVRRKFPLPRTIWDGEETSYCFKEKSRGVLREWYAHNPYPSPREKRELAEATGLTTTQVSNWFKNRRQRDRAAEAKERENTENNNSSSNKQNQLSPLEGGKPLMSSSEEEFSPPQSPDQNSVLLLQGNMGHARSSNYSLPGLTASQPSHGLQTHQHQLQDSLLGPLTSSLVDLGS
#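 GST-Six1 + His-Eya2 (5X stock: 250/500 nM); Tris pH 8.0, 300 mM NaCl, 0.05% BSA, 0.02% Tween 20; GSH donor/Ni acceptor beads; 1 h 37 °C dark; AlphaScreen readout.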
# DT40 TDP1 CPT = DT40-hTDP1 cell growth loss with CPT; Potency, µM (highest dose often 46.2 µM), without a hit: at the highest dose activity change, negative = growth inhibition, actives largely listed as inhibitors; AID 686979; 12% of 420,000 active; chicken DT40 Tdp1-/-;hTDP1 cells + 20 nM CPT, ATP luminescence, 48 h; further: potency means the concentration at half of the fitted maximal effect; nearly all actives have a fitted effect of over 55% in size
#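 Chicken DT40 Tdp1-/- cells complemented with human TDP1, 400 cells/well, exposed to compounds plus 20 nM camptothecin for at least 48 h at 37 C; viability read as ATP content by CellTiter-Glo luminescence.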
# TDP1 inh = TDP1 (human) enzyme inhibition; recombinant TDP1, AlphaScreen DNA substrate cleavage; 0.28% of 350,000 active; Potency, µM (doses to about 130 µM), without a hit: at the highest dose activity change, negative = inhibition, usual class: inhibitors; further: potency means the concentration at half of the fitted maximal effect; nearly all actives have a fitted effect of over 40% in size
#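 E. coli-derived human Tdp1, 1 nM final. Cpd preinc 15 min RT; substrate 15 nM final, 5 min RT; AS bead mix 10 ug/ml final, 10 min RT. Signal loss = tyrosine-FITC cleavage. No-enzyme wells = max signal.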
# CtBP-E1A inh = CtBP/E1A binding inhibition | AlphaScreen GST-E1A/His-CtBP binding, 1536-well; stronger effect = lower value | activity change, % (no concentration beside the values) | 0.49% of 340,000 active; in the data active means activity change below about -65%; inconclusive means mostly about -30% to -63%
#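 In 5 uL wells, 23 nL compound meets equimolar GST-E1A and His-CtBP (5X stock 125 nM each) for 2 h, 37 °C. Beads (5X, 50 ug/mL) then 1 h, 37 °C, dark.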
# IL-1B inflam inh = inhibitors of inflammasome signaling (IL-1 beta secretion); THP-1 LPS/ATP IL-1B secretion, AlphaLISA, 16 h; stronger effect = lower value; activity change, % at 57.5 µM; 4.7% of 360,000 active; AID 743279; in the data active means activity change below about -50%; inconclusive means mostly about -30% to -49%
#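 Secreted IL-1B measured by AlphaLISA bead assay after 16 h compound exposure of THP-1 cells; compounds (final up to 57.5 uM) added 1 h before LPS (250 ng/mL) and ATP (1.25 mM) stimulation; lower signal means less secretion.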
# * marks the source's active call; other numbers are inactive results; ? = inconclusive; nt = no result shown. Unless noted, the call rests on the fitted dose curve; in most records, active means well fitted curve in the direction sought with a large enough effect; inconclusive means small, poorly fitted or top-dose-only effect, or another doubt; inactive means no such curve, though single readings can be large; an effect the other way counts as inactive or inconclusive. On the % scale 0 is the no-effect control and ±100 the full control effect.
SMILES,DT40 TDP1 no CPT,Six1-Eya2 inh,DT40 TDP1 CPT,TDP1 inh,CtBP-E1A inh,IL-1B inflam inh
N#C/C(=C1/SC[C@@H](c2ccc(Cl)cc2Cl)S1)n1ccnc1,6µM*,nt,4.7µM*,nt,nt,nt
CC(C)(C)n1[nH]c2c3c(ccc2c1=O)C(=O)c1ccccc1C3=O,7.3µM*,?,8.2µM*,2%,-15,0
O=C(NC1CCCC1)C1C(c2ccccc2)=Nc2ccccc2N1C(=O)c1ccc(C(F)(F)F)cc1 (stereo unspecified),11%,-1,16%,nt,-1,18
Cc1ccc2cc(C(c3nnnn3C3CCCC3)N(Cc3ccco3)Cc3cccs3)c(=O)[nH]c2c1 (stereo unspecified),?,-11,23µM*,6%,-11,0
O=C(CSc1nc(-c2ccc(Cl)cc2)nc2c1Cc1ccccc1O2)N1CCCCC1,-14%,nt,1%,4%,nt,nt
CCOC(=O)c1cn2nc(Oc3ccc(OC)cc3)ccc2n1,6.5µM*,6,?,nt,nt,4
Cc1ccc(C(=O)C(C)OC(=O)c2cc(=O)[nH]c3ccccc23)cc1 (stereo unspecified),-19%,17,?,3%,0,6
COc1ccccc1N1CCN(C(=O)c2cc3c(=O)n(C)c4ccccc4c3n2C)CC1,23µM*,0,23µM*,1%,0,5
COc1ccccc1/C=C/C(=O)NC(=S)N1CCN(C)CC1,-2%,0,-6%,0%,0,14
O=C(Nc1ccccc1N1CCOCC1)c1cc(Cl)c2c(c1)OCO2,?,0,?,2%,-12,24
O=C(CNC(=S)N(Cc1ccccc1)Cc1cccnc1)NCCc1ccccc1,?,-5,-28%,3%,0,-10
O=Cc1cn(CC(O)Cn2cc(C=O)c3ccccc32)c2ccccc12,4%,1,1%,nt,-2,29
CCCCCC(=O)Nc1ccc2ccccc2c1,-1%,18,-6%,1%,-9,4
C[n+]1ccccc1N1CCN(c2ccccc2Cl)CC1,?,9,23µM*,3%,-1,-3
Cc1cc([N+](=O)[O-])nn1CCCC(=O)Nc1sc2c(c1C(N)=O)CCCC2,18µM*,-4,?,1%,4,?
Cc1ccc(-n2cc(CNCCc3ncc(C)[nH]3)c(-c3ccc(F)cc3)n2)cc1,?,-14,16µM*,0%,-18,-82*
CC1C/C(=N\NC(N)=S)c2cc(Cl)ccc2S1 (stereo unspecified),?,-6,-2%,nt,-3,12
COc1ccc(C(C(=O)NCC2CCCO2)N(C(=O)c2snc(C(N)=O)c2N)c2ccccc2C)cc1OC (stereo unspecified),?,-6,-21%,0%,4,-10
CCOC(=O)N1CCC(N2Cc3cccc(C(=O)NCc4ccc(C)cc4)c3C2=O)CC1,?,0,?,0%,-1,5
COc1ccc(-c2oc3ccc(N4CCOCC4)cc3c2C#Cc2ccc(N)cc2)cc1,6.5µM*,5,7.3µM*,nt,8,47
S=C(NCCN(C1CCCCC1)C1CCCC1)Nc1cccc(Cl)c1,16µM*,-6,?,nt,-3,nt
O=C(NCCc1ccc(Cl)cc1)c1c2c(nc3ccccc13)C(=O)N(C1CCCCC1)C2,15µM*,nt,15µM*,2%,nt,nt
Cc1cc(-n2nc3ccc(Cl)cc3n2)c(O)c(C(C)(C)C)c1,4%,nt,0%,3%,nt,nt
CC(C)(C)C1=CC(=O)C(N2CCOCC2)=CC1=O,21µM*,-4,7.3µM*,5%,-12,35
O=C(Cn1cnc2c(nnn2Cc2ccc(Cl)cc2)c1=O)N1CCN(c2ccccc2)CC1,21µM*,-6,18µM*,nt,-4,-10
SMILES,DT40 TDP1 no CPT,Six1-Eya2 inh,DT40 TDP1 CPT,TDP1 inh,CtBP-E1A inh,IL-1B inflam inh
COc1ccc(N2CCN(C(=O)CSc3nnnn3-c3ccc4c(c3)OCCO4)CC2)cc1,?,-28,?,6%,4,-59*
CCC(Sc1nc2c(sc3ccccc32)c(=O)n1CCc1ccccc1)C(=O)N(CC)CC (stereo unspecified),?,nt,-26%,3%,nt,nt
COc1cc(C(=O)NCc2ccc(C)cc2)ccc1OC(F)F,-20%,10,-18%,-4%,35,-8
Cc1ccccc1CN(C)CC(=O)Nc1cccc(S(=O)(=O)N(C)c2ccccc2)c1,16µM*,20,21µM*,-1%,10,17
CSc1ccc(CNC(=O)C2CCCN(S(=O)(=O)N(C)c3ccc(F)cc3)C2)cc1 (stereo unspecified),21µM*,nt,23µM*,5%,nt,nt
COc1ccccc1-c1nc2c(c(SCC(=O)N3CCCCC3)n1)Cc1c(CO)cnc(C)c1O2,6.5µM*,-6,9.2µM*,6%,-4,-4
COc1ccccc1NS(=O)(=O)c1ccc(C(=O)NCc2ccco2)cc1,?,-1,10µM*,1%,8,25
Cn1nnnc1SCCCNCc1cc(Cl)ccc1OCc1ccc(F)cc1,?,nt,?,1%,nt,nt
COc1ccccc1OCC(=O)Nc1ccc(C(=O)Nc2ccccc2C(=O)O)cc1,?,?,-22%,nt,2,25
CC(C)C[C@H]1COc2cccc(N3CCN(Cc4ccccc4F)CC3)c2S(=O)(=O)N1,18µM*,-17,?,nt,-14,-11
O=c1[nH]c(Cc2cccs2)nc2scc(-c3ccc(Cl)cc3)c12,-28%,1,13µM*,0%,1,1
COc1ccc(C(=O)N2CCCC(CO)(Cc3ccccc3C)C2)o1 (stereo unspecified),?,-1,?,8%,3,9
C/C=C/C(=O)Nc1nnc(C2CCCCC2)s1,6%,1,?,-3%,9,-88*
CC(=O)N1CCC(O)(c2cccc(C(F)(F)F)c2)CC1,-6%,1,-14%,6%,36,0
COc1ccc(S(=O)(=O)N(CC(=O)NCCC(C)C)c2ccccc2)cc1OC,?,1,-27%,5%,-1,18
O=C(CN1C(=O)COc2ccccc21)NCc1ccccn1,-9%,-2,-2%,9%,-4,-1
CC1(C(=O)NC(=S)N(Cc2ccccc2)c2ccccn2)CC1(Cl)Cl (stereo unspecified),-18%,9,-21%,-1%,9,12
CCN(c1ccc(OC)cc1)S(=O)(=O)c1cc(-c2cc(C)no2)ccc1C(C)C,21µM*,0,?,3%,-13,2
CCc1nnc(SCc2ccc(OC)c(Br)c2)n1N,-6%,-6,-6%,5%,2,0
